# About 2,000 (36%) of roughly 5,500 compounds were called active. Another 18% or so got no clear call; they are omitted. This is one part of the list. Unmarked numbers belong to inactive results. Rule as the data show it: active = normalized growth mostly below about 0.91 (no sharp cut-off); inconclusive = no clear call, values can overlap the other calls; inactive = mostly above about 0.92.
# Assay: chemical genetic growth profiling, strain panel (AID 1159580);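 also: tested at 20 µM; growth read once vehicle control cultures reached saturation at 30 °C; 1 = growth at the plate median or of vehicle wells; lower values mean less growth of the strain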
# Conditions: S. cerevisiae deletion strains, growth OD
# [1] = locus YAL013W, strain DEP1, active compounds read low
# [2] = locus YGR078C, strain PAC10, active compounds read low
# [3] = locus YNL153C, strain GIM3, active compounds read low
# [4] = locus YNL322C, strain KRE1, active compounds read low
# [5] = locus YPL055C, strain LGE1, active compounds read low
# [6] = locus YPL241C, strain CIN2, active compounds read low
smiles,measurement,setting,value
COc1cccc(C2C3=C(CC(C)(C)CC3=O)OC3=C2C(=O)CC(C)(C)C3)c1O,normalized growth,[1],1
same,normalized growth,"locus YBR229C, strain ROT2, active compounds read low",0.987
same,normalized growth,"locus YCL061C, strain MRC1, active compounds read low",1.02
same,normalized growth,"locus YDL101C, strain DUN1, active compounds read low",1.01
same,normalized growth,"locus YDL134C, strain PPH21, active compounds read low",0.978
same,normalized growth,"locus YDR150W, strain NUM1, active compounds read low",1.04
same,normalized growth,"locus YEL061C, strain CIN8, active compounds read low",0.965
same,normalized growth,[2],1
same,normalized growth,"locus YHR030C, strain SLT2, active compounds read low",1.08
same,normalized growth,"locus YHR087W, strain rtc3, active compounds read low",0.958
same,normalized growth,"locus YJR043C, strain POL32, active compounds read low",1.03
same,normalized growth,"locus YJR075W, strain HOC1, active compounds read low",1
same,normalized growth,"locus YKL190W, strain CNB1, active compounds read low",0.988
same,normalized growth,"locus YLR039C, strain RIC1, active compounds read low",1.08
same,normalized growth,"locus YLR058C, strain SHM2 (second series), active compounds read low",0.991
same,normalized growth,"locus YLR085C, strain ARP6, active compounds read low",0.977
same,normalized growth,"locus YLR262C, strain YPT6, active compounds read low",1.04
same,normalized growth,"locus YML094W, strain GIM5, active compounds read low",1.01
same,normalized growth,"locus YMR219W, strain ESC1, active compounds read low",1
same,normalized growth,"locus YMR263W, strain SAP30, active compounds read low",0.999
same,normalized growth,"locus YMR307W, strain GAS1, active compounds read low",0.876
same,normalized growth,"locus YNL128W, strain TEP1, active compounds read low",0.983
same,normalized growth,[3],1
same,normalized growth,"locus YNL298W, strain CLA4 (second series), active compounds read low",0.927
same,normalized growth,[4],0.993
same,normalized growth,"locus YNR030W, strain Alg12, active compounds read low",0.977
same,normalized growth,"locus YOL006C, strain TOP1, active compounds read low",0.947
same,normalized growth,[5],1
same,normalized growth,[6],1.01
same,normalized growth,"locus YPR135W, strain CTF4, active compounds read low",0.976
C[C@H](Cc1ccc(O)c(O)c1)[C@@H](C)Cc1ccc(O)c(O)c1,normalized growth,[1],0.783 (active)
same,normalized growth,"locus YAL040C, strain CLN3, active compounds read low",1.07
same,normalized growth,"locus YCL061C, strain MRC1 (second series), active compounds read low",0.811 (active)
same,normalized growth,"locus YDR363W, strain ESC2, active compounds read low",0.745 (active)
same,normalized growth,"locus YER002W, strain NOP16, active compounds read low",0.979
same,normalized growth,[2],0.986
same,normalized growth,[3],0.863
same,normalized growth,"locus YNL175C, strain NOP13, active compounds read low",0.946
same,normalized growth,"locus YNL197C, strain WHI3, active compounds read low",0.969
same,normalized growth,"locus YNL224C, strain SQS1, active compounds read low",0.966
same,normalized growth,[4],0.478 (active)
same,normalized growth,"locus YOR083W, strain WHI5 (second series), active compounds read low",0.925
same,normalized growth,[5],0.77 (active)
same,normalized growth,[6],0.578 (active)
